ADAM10 inh: ADAM10 inhibition, QFRET primary screen; inhibition, % at 7 µM; 370,000 compounds, 0.62% hits; O14672; recombinant ADAM10, EDANS/DABCYL FRET peptide cleavage, 3 h;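 active = inhibition above a per-campaign cutoff equal to the mean of compounds falling between control-based bounds plus 3 SD, cut at about 20% in these data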;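 note: 0% = DMSO wells while the 100% control is not disclosed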
PLC-beta3 inh: inhibitors of human phospholipase C beta3. Q01970. Purified PLC-beta3, fluorogenic substrate, fluorescence. inhibition, % at 12.2 µM. 370,000 compounds, 0.18% hits; in the data active = inhibition above about 11%;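 note: 0% = median of compound wells on plate and 100% = full blocker control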
PLCg1 inh: inhibitors of human phospholipase C gamma1. AID 720700. inhibition, % at 12.2 µM. purified PLC-gamma1, fluorogenic substrate, fluorescence. 370,000 compounds, 0.84% hits; in the data active = inhibition above about 9.5%
proKLK7 act: activators of human kallikrein-7 zymogen; P49862; purified proKLK7, EDANS-DABCYL substrate fluorescence; 100% is mature enzyme control, 0% vehicle; activation, % at 7 µM; 370,000 compounds, 0.9% hits; AID 652039;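 active = activation above the mean of all tested compounds plus 3 SD, computed per campaign excluding outliers beyond control limits, cut at about 13% in these data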
ADAM17 inh: inhibitors of human ADAM17; 370,000 compounds, 0.83% hits; AID 720648; recombinant ADAM17, EDANS/DABCYL FRET peptide cleavage; inhibition, % at 6.95 µM;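 active = inhibition above the mean of compounds lying between control limits plus 3 SD, set per campaign, cut at about 8.5% in these data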;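 note: 0% = DMSO-only wells as the low control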
proKLK7 act conf: confirmation of human kallikrein-7 zymogen activators; purified proKLK7, EDANS-DABCYL substrate fluorescence; scaled: vehicle 0, mature enzyme 100; activation, % at 7 µM; AID 686949; 3,200 compounds, 68% hits; shares compounds with proKLK7 act;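 active = activation, as change over the incubation, above the mean of all tested compounds plus 3 SD, cut at about 13% in these data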
EDANS interfere: counter-screen for kallikrein-7 activators: EDANS-DABCYL optical interference | shares compounds with proKLK7 act | EDANS-DABCYL substrate fluorescence interference, no enzyme, 4 h; solvent 0%, active enzyme control 100% | activation, % at 7 µM | 3,200 compounds, 80% hits | AID 686952;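 active = activation above the all-compound mean plus 3 SD, ignoring values outside control-based bounds, cut at about 4.8% in these data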;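 note: value is the 4 h activation minus the activation read at time zero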
K7 EDANS ctr: counter-screen for kallikrein-7 activators: EDANS-DABCYL interference, dose response; shares compounds with proKLK7 act; EDANS-DABCYL peptide fluorescence interference, no enzyme; EC50, µM; 250 compounds, 20% hits;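 active = compounds that raise the fluorescence signal in this interference counterscreen, with EC50 at or below 10 µM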;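 note: intact quenched peptide substrate alone read at 355 nm excitation and 520 nm emission; signal is fluorescence gain from T0 to T4 after four hours at room temperature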
* = called active by the depositor; i = inactive; . = not tested or not shown. Most compounds without a hit are left out; they make up all but 2.9% or so of the library.

SMILES	ADAM10 inh	PLC-beta3 inh	PLCg1 inh	proKLK7 act	ADAM17 inh	proKLK7 act conf	EDANS interfere	others
CCc1cc(=O)oc2c(C)c(O)c(CN3CCCCC3)cc12	i	i	i	49.0*	i	63.5*	78.6*
COc1cc2c(cc1OC)CN(CC(=O)Nc1cccc([N+](=O)[O-])c1)CC2	-76.4	-370.7	-271.8	27.9*	-30.9	4.6	2.2
COc1ccc(O)c(CN2CC3CCC(CC3)C2)c1	-3.8	0.4	5.2	0.7	3.0	.	.
O=C(Oc1cc2oc(=O)c3c(c2cc1Cl)CCCC3)c1cccs1	i	i	i	61.6*	i	260.2*	222.8*
CN1CCN(CCC(=O)Nc2cccc(F)c2)CC1	5.7	0.8	6.9	-0.1	6.4	.	.
COc1ccc(C2Nc3ccccc3C(=O)N2NC(C)=O)c(OC)c1 (stereo not given)	i	i	-443.8	20.8*	-284.7	19.8*	15.7*	K7 EDANS ctr=>69.6
C[C@]12CCC(=O)C=C1CC[C@@H]1[C@@H]2[C@@H](O)C[C@@]2(C)[C@H]1CC[C@]2(O)C(=O)CO	-1.7	1.4	-0.2	-0.2	-3.1	.	.
O=C(O)CCC(=O)Nc1sc2c(c1C(=O)NC1CCCC1)CCCC2	-13.5	-3.2	2.8	-0.4	-1.1	.	.
CCOC(=O)COc1ccc2c(c1)C(=O)CC1(CCN(C(C)=O)CC1)O2	i	i	i	22.4*	i	26.0*	43.2*
COc1ccc(CC(=O)Nc2ccc(-c3cn4ccccc4n3)cc2)cc1OC	-406.9	-108.7	-69.7	32.6*	-62.9	4.8	1.5
COc1cccc(OCC(=O)O/N=C(\N)c2ccncc2)c1	-1.4	1.4	1.5	-0.4	2.2	.	.
Cc1c(O)c(CN2CCCC2)cc2c1oc(=O)c1ccccc12	-18.7	-84.1	-70.3	0.2	-4.5	.	.
CC1(C)CC(=O)c2cc(OCC(=O)NCCN3CCOCC3)ccc2O1	i	i	i	16.3*	-212.2	25.3*	25.5*
Cc1cc(C)cc(NC(=O)CN(C)S(=O)(=O)c2cnc[nH]2)c1	0.8	-0.1	3.0	0.8	-14.6	.	.
NCCc1nnc(SCC(=O)Nc2ccc(Br)cc2)o1	-8.3	-1.9	-1.1	0.6	-3.7	.	.
CC1(C)S[C@@H]2[C@H](NC(=O)[C@H](N)c3ccccc3)C(=O)N2[C@H]1C(=O)OC1OC(=O)c2ccccc21 (stereo not given in full)	i	-496.9	-371.4	15.7*	i	5.9	4.6*
c1csc(C2C3=C(Nc4ncnn42)c2ccccc2OC3)c1 (stereo not given)	-434	i	-470	17*	-134	34*	31*
Cc1cc(C)c(S(=O)(=O)/N=C2/C=C(Sc3ncn[nH]3)C(=O)c3ccccc32)cc1C	1.4	-3.9	11.8*	-3.8	1.8	.	.
COCCNC(=O)/C(C#N)=C/c1c(N2CCN(c3ccc(OC)cc3)CC2)nc2c(C)cccn2c1=O	i	-215.5	-161.4	14.9*	-466.7	13.7*	10.7*	K7 EDANS ctr=>69.5
CC1=NN(c2ccc(N)cc2)C(=O)C1	-1.7	-9.4	-5.6	0.3	-4.3	.	.
O=C(CSc1nc2ccccc2o1)N/N=C/c1ccccc1	-2.5	-0.3	1.4	0.6	0.1	.	.
CC1=C(C(=O)OCc2ccccc2)C(c2ccc(C(C)(C)C)cc2)NC(=O)N1CCCCCC(=O)O (stereo not given)	2.7	-2.7	-4.0	0.4	-1.6	.	.
O=C(Oc1ccc2ccc(=O)oc2c1)C1CCCCC1	i	i	i	106.5*	-470.1	337.4*	300.7*
CC(=O)N1CCC2(CC1)CC(=O)c1cc(OCC(=O)NCc3ccco3)ccc1O2	i	i	i	27.7*	-339.5	48.4*	49.3*

Compound activity deposited in PubChem by The Scripps Research Institute Molecular Screening Center.
